Data as given in PubChem BioAssay (NCATS).
Records with an inconclusive call do not appear. Active and inactive are the calls of the source. Unless noted, the call rests on the fitted dose curve; in most records, active means well fitted curve in the direction sought with a large enough effect; inconclusive means small, poorly fitted or top-dose-only effect, or another doubt; inactive means no such curve, though single readings can be large; an effect the other way counts as inactive or inconclusive.

What was measured:
[1] = target: Lysosomal acid glucosylceramidase (Homo sapiens) (UniProt P04062); test: Glucocerebrosidase-p2 (AID 348; in the data active means potency below about 10 µM; further: potency means the concentration at half of the fitted maximal effect); conditions: purified GBA, blue fluorogenic substrate, 40 min
Sequence of Lysosomal acid glucosylceramidase (Homo sapiens) (P04062 whole entry, looked up): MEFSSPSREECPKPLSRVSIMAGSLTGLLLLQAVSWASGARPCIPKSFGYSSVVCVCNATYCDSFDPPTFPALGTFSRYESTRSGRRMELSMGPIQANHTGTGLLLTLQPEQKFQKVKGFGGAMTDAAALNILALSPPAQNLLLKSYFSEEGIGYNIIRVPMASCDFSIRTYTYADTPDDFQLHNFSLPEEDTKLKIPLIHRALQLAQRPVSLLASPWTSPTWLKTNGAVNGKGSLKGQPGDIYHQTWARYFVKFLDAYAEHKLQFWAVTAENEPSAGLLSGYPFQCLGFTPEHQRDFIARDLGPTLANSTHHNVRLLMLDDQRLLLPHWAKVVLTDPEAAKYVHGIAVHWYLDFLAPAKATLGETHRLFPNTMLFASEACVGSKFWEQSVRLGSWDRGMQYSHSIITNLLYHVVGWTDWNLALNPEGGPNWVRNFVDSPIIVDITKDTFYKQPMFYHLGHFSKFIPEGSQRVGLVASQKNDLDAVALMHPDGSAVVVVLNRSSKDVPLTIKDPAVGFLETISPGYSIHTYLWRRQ
Procedure, shortened: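 Normal human glucocerebrosidase (0.2 nM) with blue fluorogenic substrate (80 uM final) in citrate/phosphate pH 5.9 with 10mM sodium taurocholate, 0.01% tween-20; 40 min RT, NaOH/glycine stop; fluorescence Ex 365/Em 440; AC50 from a titration from 0.6 nM upwards.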

[2] = target: Cytochrome P450 1A2 (Homo sapiens) (UniProt P05177); test: p450-cyp1a2 (AID 410; calls by dose curve; further: potency means the concentration at half of the fitted maximal effect;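 on activity change, negative = inhibition: -100% = full effect of reference inhibitor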); conditions: recombinant CYP1A2, luciferin-ME demethylation, luminescence; series mostly up to 57 µM
Sequence of Cytochrome P450 1A2 (Homo sapiens) (P05177 whole entry, looked up): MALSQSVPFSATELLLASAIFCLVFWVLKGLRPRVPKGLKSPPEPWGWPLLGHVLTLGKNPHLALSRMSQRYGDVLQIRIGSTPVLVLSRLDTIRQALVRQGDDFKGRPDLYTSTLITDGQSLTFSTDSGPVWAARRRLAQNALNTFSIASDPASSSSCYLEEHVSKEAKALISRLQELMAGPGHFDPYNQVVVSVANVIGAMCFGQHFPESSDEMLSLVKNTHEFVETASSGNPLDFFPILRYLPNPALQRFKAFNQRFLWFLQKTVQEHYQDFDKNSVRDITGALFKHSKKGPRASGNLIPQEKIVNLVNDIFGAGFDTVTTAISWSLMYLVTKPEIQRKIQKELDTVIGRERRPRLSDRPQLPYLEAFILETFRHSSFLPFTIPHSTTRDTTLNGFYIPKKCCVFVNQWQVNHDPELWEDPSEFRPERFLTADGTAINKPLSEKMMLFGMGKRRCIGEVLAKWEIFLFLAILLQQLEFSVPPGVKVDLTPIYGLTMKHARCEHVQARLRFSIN
Procedure, shortened: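 O-Demethylation of luciferin 6' methyl ether by human CYP1A2 is monitored as luciferase luminescence. Substrate sits at Km (100uM); enzyme is 20nM. Values are scaled to 57 uM furafylline as maximal inhibition.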

[3] = Stat Signaling Pathway (AID 446; active means well fitted curve in either direction with a large enough effect, not every such curve was filed as active;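 further: ME-180 cervical cancer cells given 40 pM IL-6 alongside compound; SIE-controlled beta-lactamase reporter measured as 460/530 nm FRET emission ratio; on the % scale 0 is the no-effect control and ±100 the full control effect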); conditions: ME-180 SIE beta-lactamase reporter, IL-6 stimulated, 5 h; at 7.69 µM (top of the series) unless noted
Procedure, shortened: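 Emission at 460 and 530 nm (excitation 405 nm) reports SIE-controlled beta-lactamase in ME-180 cells. Cells received compound with 40 pM IL-6 for 5 hrs at 37 C; data scaled between 300 pM IL-6 and 125 nM JAK-inhibitor controls.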

[4] = target: Glucocorticoid receptor (Homo sapiens) (UniProt P04150); test: GR-EFC Redistribution (AID 451; calls by dose curve; further: potency means the concentration at half of the fitted maximal effect); conditions: CHO-K1 GR-EFC translocation, beta-gal luminescence, 2 h
Sequence of Glucocorticoid receptor (Homo sapiens) (P04150 whole entry, looked up, the tested form may be a part): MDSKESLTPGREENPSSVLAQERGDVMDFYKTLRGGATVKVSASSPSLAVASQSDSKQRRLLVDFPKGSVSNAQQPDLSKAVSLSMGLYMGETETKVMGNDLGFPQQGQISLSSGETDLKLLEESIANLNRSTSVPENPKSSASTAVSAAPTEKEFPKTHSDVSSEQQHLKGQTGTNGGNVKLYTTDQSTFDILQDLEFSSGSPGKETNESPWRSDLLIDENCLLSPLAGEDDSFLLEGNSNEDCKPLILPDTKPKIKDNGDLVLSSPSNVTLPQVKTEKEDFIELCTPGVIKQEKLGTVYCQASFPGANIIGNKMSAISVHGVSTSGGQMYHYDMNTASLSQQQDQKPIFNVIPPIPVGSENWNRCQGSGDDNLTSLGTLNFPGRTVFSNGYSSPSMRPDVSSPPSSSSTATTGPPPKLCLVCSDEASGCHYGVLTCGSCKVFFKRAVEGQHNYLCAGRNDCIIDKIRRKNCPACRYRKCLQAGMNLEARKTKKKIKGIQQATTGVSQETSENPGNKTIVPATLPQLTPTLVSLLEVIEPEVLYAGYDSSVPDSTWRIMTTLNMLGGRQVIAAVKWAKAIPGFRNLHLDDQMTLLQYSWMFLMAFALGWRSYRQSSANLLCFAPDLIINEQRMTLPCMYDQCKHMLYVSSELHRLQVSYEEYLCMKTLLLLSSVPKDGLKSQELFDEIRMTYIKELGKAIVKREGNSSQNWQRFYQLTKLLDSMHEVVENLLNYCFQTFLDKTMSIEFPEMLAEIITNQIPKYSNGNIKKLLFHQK
Procedure, shortened: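 CHO-K1 cells stably expressing nuclear-localized β-gal enzyme acceptor and GR fused C-terminally to the enzyme donor fragment; ligand-driven nuclear translocation restores β-gal by complementation. Compounds titrated up to 46 uM final, 2 h at 37 °C; luminescence read.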

[5] = target: Mitogen-activated protein kinase 10 (Mus musculus) (UniProt Q61831); test: JNK3 AlphaScreen Assay (AID 530; active means well fitted curve in either direction with a large enough effect, not every such curve was filed as active;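 further: kinase came from lysate of stimulated human HepG2 cells; signal reports phosphorylation of biotinylated GST-cJun 1-79 at Ser73 with 10 µM ATP; on the % scale 0 is the no-effect control and ±100 the full control effect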); conditions: JNK3 lysate, c-Jun phosphorylation; series mostly up to 57.1 µM
Procedure, shortened: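 Phosphorylation of biotinylated GST-cJun(1-79) at Ser73 is measured by AlphaScreen proximity luminescence. Enzyme is JNK3 in HepG2 lysates activated with interleukin-1beta and tumor necrosis factor alpha; ATP is 10 uM final.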

[6] = target: 3',5'-cyclic-AMP phosphodiesterase 4B (Homo sapiens) (UniProt Q07343); test: qHTS Assay for Inhibitors of PDE-IV (AID 607; active means well fitted activation curve with a large enough effect in the main read-out, with a control signal flat, not every such curve was filed as active; further: % of control where 0% means no effect); conditions: HEK293 ACTOne CNG channel cells, membrane potential fluorescence; series mostly up to 22.9 µM
Sequence of 3',5'-cyclic-AMP phosphodiesterase 4B (Homo sapiens) (Q07343 whole entry, looked up): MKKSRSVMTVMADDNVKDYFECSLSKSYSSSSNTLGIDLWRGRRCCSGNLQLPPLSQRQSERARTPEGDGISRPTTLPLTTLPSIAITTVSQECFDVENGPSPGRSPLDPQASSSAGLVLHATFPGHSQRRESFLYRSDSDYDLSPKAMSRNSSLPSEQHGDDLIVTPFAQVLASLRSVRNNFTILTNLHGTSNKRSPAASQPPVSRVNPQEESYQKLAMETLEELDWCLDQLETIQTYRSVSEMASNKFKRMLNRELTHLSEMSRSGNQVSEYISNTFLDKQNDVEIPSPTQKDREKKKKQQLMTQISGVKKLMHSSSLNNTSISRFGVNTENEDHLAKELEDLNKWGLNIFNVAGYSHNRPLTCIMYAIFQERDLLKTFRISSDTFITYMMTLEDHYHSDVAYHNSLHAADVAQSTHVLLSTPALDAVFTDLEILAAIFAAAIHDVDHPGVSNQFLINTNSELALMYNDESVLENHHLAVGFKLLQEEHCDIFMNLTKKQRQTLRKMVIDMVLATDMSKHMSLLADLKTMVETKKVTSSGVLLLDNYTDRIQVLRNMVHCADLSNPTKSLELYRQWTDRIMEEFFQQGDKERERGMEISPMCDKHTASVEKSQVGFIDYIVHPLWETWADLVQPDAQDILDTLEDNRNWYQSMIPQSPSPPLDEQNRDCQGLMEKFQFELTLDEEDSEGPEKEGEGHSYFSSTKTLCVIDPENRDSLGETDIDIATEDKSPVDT
Procedure, shortened: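 The readout is membrane depolarisation from a cAMP-sensing CNG channel, detected with a potential dye at ex 535/em 590. Cells were HEK293-derived (endogenous PDE-IV) at 1000 cells/well, titrated up to 22.9 uM final.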

[7] = target: Cytochrome P450 3A4 (Homo sapiens) (UniProt P08684); test: qHTS Assay for Inhibitors and Substrates of Cytochrome P450 3A4 (AID 884); conditions: recombinant CYP3A4, Luciferin-PPXE luminescence; series mostly up to 57.1 µM; further: nearly all actives have a fitted effect of over 50% in size; further: potency means the concentration at half of the fitted maximal effect
Sequence of Cytochrome P450 3A4 (Homo sapiens) (P08684 whole entry, looked up): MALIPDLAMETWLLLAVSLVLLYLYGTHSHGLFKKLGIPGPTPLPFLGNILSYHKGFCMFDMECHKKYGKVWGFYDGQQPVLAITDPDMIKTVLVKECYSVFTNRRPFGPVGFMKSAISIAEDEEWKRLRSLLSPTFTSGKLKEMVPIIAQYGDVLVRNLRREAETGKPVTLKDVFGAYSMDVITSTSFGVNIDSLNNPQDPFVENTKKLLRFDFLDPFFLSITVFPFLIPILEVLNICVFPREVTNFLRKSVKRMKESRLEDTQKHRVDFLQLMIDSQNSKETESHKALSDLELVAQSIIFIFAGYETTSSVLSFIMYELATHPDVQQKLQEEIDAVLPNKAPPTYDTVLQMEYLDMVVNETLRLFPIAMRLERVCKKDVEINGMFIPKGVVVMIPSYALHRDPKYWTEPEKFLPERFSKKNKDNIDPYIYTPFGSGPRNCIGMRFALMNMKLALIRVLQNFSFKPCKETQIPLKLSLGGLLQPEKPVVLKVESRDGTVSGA
Procedure, shortened: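 Luminescent readout of luciferin produced by CYP3A4 (20 nM) dealkylation of Luciferin-PPXE, 25 uM (its KM). NADPH-driven reaction ran 60 min at RT after 10 min compound preincubation; data scaled to 57 uM ketoconazole as 100% inhibition.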

[8] = qHTS Assay for Lipid Storage Modulators (AID 1519; calls by dose curve); conditions: Drosophila S3 cells, BODIPY lipid droplet/cell ratio, laser cytometry, cells loaded with oleic acid; for activity change, negative = inhibition: at 57.5 µM (top of the series)
Procedure, shortened: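 Cells seeded at 5,000 per well were treated with compounds over a concentration series and loaded with oleic acid (400 uM, as added). Lipid droplet fluorescence (488 nm excitation, 500-530 nm channel) was read by laser-scanning cytometry and normalized to 20 uM Triacsin C.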

[9] = Primary qHTS for small molecule stabilizers of the endoplasmic reticulum resident proteome: Secreted ER Calcium Modulated Protein (SERCaMP) assay (AID 1508630); conditions: SH-SY5Y GLuc-SERCaMP (Gaussia luciferase released on ER calcium loss) secretion, thapsigargin, luminescence; series mostly up to 38.4 µM; further: on the % scale 0 is the no-effect control and ±100 the full control effect
Procedure, shortened: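 The SH-SY5Y reporter protocol was run at 3 concentrations up to 38.3 uM (primary) or 11 concentrations (follow-up): 16 h compound, 100 nM thapsigargin for 4 h, then extracellular luciferase luminescence.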

[10] = target: Rap guanine nucleotide exchange factor 3 (Homo sapiens) (UniProt O95398); test: Confirmatory qHTS for agonist of cAMP-regulated guanine nucleotide exchange factor 3 (EPAC1) (AID 1645881); conditions: EPAC1 Rap1B BODIPY-GDP exchange fluorescence, 100% = cAMP control response; series mostly up to 154 µM;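 further: EPAC1 catalysed release of BODIPY-GDP from Rap1B seen as fluorescence loss; nearly all actives have a fitted effect of over 75% in size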
[11] = target: Rap guanine nucleotide exchange factor 4 (Homo sapiens) (UniProt Q8WZA2); test: Confirmatory qHTS for agonist of cAMP-regulated guanine nucleotide exchange factor 4 (EPAC2) (AID 1645884); conditions: EPAC2 GEF activity, Rap1B-BODIPY-GDP fluorescence, percent relative to cAMP agonist control; series mostly up to 154 µM;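 further: nucleotide exchange releases bodipy-GDP from Rap1 and this lowers its fluorescence; on the % scale 0 is the no-effect control and ±100 the full control effect; nearly all actives have a fitted effect of over 65% in size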
Sequence of Rap guanine nucleotide exchange factor 4 (Homo sapiens) (Q8WZA2 whole entry, looked up): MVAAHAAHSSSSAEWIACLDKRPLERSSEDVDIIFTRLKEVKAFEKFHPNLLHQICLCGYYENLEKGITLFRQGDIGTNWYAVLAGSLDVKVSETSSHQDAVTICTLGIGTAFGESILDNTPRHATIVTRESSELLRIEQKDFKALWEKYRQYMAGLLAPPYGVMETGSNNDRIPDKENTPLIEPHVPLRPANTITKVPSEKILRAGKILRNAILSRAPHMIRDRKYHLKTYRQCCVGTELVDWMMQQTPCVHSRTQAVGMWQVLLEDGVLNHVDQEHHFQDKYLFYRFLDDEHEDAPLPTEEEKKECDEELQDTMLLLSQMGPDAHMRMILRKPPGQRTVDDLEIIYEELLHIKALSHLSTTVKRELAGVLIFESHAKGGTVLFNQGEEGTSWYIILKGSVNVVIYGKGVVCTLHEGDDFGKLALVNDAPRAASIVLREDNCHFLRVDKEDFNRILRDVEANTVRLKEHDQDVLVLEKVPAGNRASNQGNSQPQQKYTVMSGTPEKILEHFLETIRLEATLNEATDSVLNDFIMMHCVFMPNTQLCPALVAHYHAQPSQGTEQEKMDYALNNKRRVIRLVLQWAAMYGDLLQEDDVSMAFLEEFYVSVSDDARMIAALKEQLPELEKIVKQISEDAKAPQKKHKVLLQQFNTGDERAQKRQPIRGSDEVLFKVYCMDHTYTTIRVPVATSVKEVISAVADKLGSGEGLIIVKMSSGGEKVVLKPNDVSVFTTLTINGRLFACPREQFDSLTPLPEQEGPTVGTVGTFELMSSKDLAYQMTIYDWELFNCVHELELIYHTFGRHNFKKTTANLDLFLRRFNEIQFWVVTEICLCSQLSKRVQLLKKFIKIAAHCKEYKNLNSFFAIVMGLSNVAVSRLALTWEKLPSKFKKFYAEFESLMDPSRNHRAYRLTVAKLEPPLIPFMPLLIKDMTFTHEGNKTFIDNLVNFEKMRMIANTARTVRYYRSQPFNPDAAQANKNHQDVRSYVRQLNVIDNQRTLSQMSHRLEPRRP

[12] = target: Rap guanine nucleotide exchange factor 4 (Homo sapiens) (UniProt Q8WZA2); test: Confirmatory qHTS for antagonist of cAMP-regulated guanine nucleotide exchange factor 4 (EPAC2) (AID 1645885); conditions: EPAC2 Rap1B-BODIPY-GDP exchange fluorescence, biochemical; series mostly up to 114 µM; further: nearly all actives have a fitted effect of over 25% in size; further: potency means the concentration at half of the fitted maximal effect
[13] = AP1 Signaling Pathway (AID 357; active means well fitted curve in either direction with a large enough effect, not every such curve was filed as active;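 further: ME-180 reporter cells stimulated with EGF at its EC50 level; on the % scale 0 is the no-effect control and ±100 the full control effect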); conditions: ME-180 (cervical carcinoma) AP-1-bla reporter, EGF-induced, beta-lactamase ratio, 5 h; at 7.69 µM (top of the series) unless noted
Procedure, shortened: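 AP-1-bla ME-180 cells, Opti-MEM + 0.5% dialyzed FBS, plated overnight 37 °C. Cpd titration + EC50 EGF, 5 h 37 °C. CCF4 2.5 h RT; ex 405, em 460/530 ratio → %activity, AC50.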

[14] = NFAT Signaling Pathway (AID 444; active means well fitted curve in either direction with a large enough effect, not every such curve was filed as active); conditions: Jurkat NFAT-bla M1, carbachol, beta-lactamase ratio, 5 h; at 7.69 µM (top of the series) unless noted
Procedure, shortened: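 Jurkat cells carrying an NFAT-driven β-lactamase reporter and co-transfected muscarinic M1 receptor were treated with compound plus carbachol (1 uM final, an EC50 level) for 5 h at 37 °C. CCF4 loading followed for 1 h at RT; 460/530 nm ratio gave %activity.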

[15] = target: Glucocorticoid receptor (Homo sapiens) (UniProt P04150); test: GR-GFP Redistribution (AID 450;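 active means compounds whose dose series gives a full or clear partial fitted curve of increased nuclear translocation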; further: potency means the concentration at half of the fitted maximal effect); conditions: U2OS GR-GFP nuclear translocation, laser cytometry, 2 h
[16] = target: Cytochrome P450 3A4 (Homo sapiens) (UniProt P08684); test: qHTS Assay for Activators of Cytochrome P450 3A4 (AID 885); conditions: recombinant CYP3A4, Luciferin-PPXE luminescence, 60 min; series mostly up to 57.1 µM; further: nearly all actives have a fitted effect of over 65% in size
Procedure, shortened: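 Activators are scored by enhanced luminescence from CYP3A4 conversion of luciferin-PPXE (25uM, equal to KM) to luciferin, after 60 min at RT with an NADPH-regenerating system.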

[17] = target: Dual specificity protein kinase CLK4 (Homo sapiens) (UniProt Q9HAZ1); test: qHTS Assay for Inhibitors of CDC-like Kinase 4 (Kinase-Glo Assay) (AID 1770); conditions: recombinant Clk4, Kinase-Glo ATP depletion luminescence; series mostly up to 66.7 µM; further: on the % scale 0 is the no-effect control and ±100 the full control effect; nearly all actives have a fitted effect of over 65% in size
Sequence of Dual specificity protein kinase CLK4 (Homo sapiens) (Q9HAZ1 whole entry, looked up): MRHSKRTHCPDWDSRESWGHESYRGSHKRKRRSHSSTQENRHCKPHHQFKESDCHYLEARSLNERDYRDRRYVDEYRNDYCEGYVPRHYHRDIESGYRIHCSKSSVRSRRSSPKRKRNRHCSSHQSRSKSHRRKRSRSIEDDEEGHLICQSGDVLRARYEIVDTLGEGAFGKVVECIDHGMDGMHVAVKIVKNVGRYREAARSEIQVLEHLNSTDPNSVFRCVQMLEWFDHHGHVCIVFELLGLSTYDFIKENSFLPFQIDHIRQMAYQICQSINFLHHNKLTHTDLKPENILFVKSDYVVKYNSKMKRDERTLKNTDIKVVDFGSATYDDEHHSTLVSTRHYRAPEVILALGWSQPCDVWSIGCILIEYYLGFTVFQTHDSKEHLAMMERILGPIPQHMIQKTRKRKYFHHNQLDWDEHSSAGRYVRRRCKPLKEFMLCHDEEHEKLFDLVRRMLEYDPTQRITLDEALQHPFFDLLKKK
Procedure, shortened: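 Clk4 25 nM, RS peptide 100 uM, ATP 1 uM, pH 7.5 Tris, 10 mM MgCl2, 2.5 mM DTT; 4.5 h RT; ATP depletion read by Kinase-Glo luminescence.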

[18] = target: Dual specificity protein kinase CLK4 (Homo sapiens) (UniProt Q9HAZ1); test: qHTS Assay for Inhibitors of CDC-like Kinase 4 (ADP-Glo Assay) (AID 1771); conditions: recombinant CLK4, ADP-Glo luminescence; series mostly up to 80 µM; further: on the % scale 0 is the no-effect control and ±100 the full control effect; nearly all actives have a fitted effect of over 70% in size
Procedure, shortened: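 Compounds are pin-transferred onto substrate mix (100 uM RS peptide, 1 uM ATP), then 25 nM Clk4 is added. After 1 hr at room temperature, ADP-Glo reagent runs 45 min, detection reagent 30 min, then luminescence is read.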

[19] = target: Dual specificity protein kinase CLK4 (Homo sapiens) (UniProt Q9HAZ1); test: qHTS Assay for Inhibitors of CDC-like Kinase 4 (ADP-FP Assay) (AID 1795); conditions: Transcreener ADP fluorescence polarization; series mostly up to 50 µM;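 further: recombinant human CLK4 phosphorylating RS repeat peptide at 1 µM ATP; on the % scale 0 is the no-effect control and ±100 the full control effect; nearly all actives have a fitted effect of over 60% in size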
Procedure, shortened: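 Kinase activity was followed as ADP output, converted from fluorescence polarization with a calibration curve. Reactions ran one hour at low ATP (1 uM) with RS peptide substrate.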

[20] = target: Ubiquitin carboxyl-terminal hydrolase 1 (Homo sapiens) (UniProt O94782); test: Inhibitors of USP1/UAF1: Pilot qHTS (AID 504865); conditions: purified USP1/UAF1, Ub-rhodamine cleavage fluorescence; series mostly up to 54.9 µM;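 further: rhodamine fluorescence freed from ubiquitin-rhodamine substrate followed over time; top concentration of the series differs between compounds; on the % scale 0 is the no-effect control and ±100 the full control effect; nearly all actives have a fitted effect of over 35% in size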
Procedure, shortened: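 Enzyme-free wells gave the negative control, while test wells held 1nM USP1/UAF1 preincubated with compound for 15 min at room temperature. Ub-Rho at 150nM final started the reaction, and fluorescence at 480/540 nm was recorded kinetically.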

[21] = measured here: cell count channel max response
[22] = measured here: lipid channel max response

O=C(c1cccc(F)c1)N1CCC2(CCN(Cc3cc(C(F)(F)F)cc(C(F)(F)F)c3)CC2)CC1
active: Potency [12] 39.3 µM
10.5%: max response [8, 21]
inactive: Potency [1] > 11.4 µM | Potency [2] | activity, negative = inhibition [3] 9.15% | Potency [4] > 46 µM | outcome [5] | Potency [6] | Potency [7] | activity change, negative = inhibition [8] 1.43% | Potency [9] | outcome [10] | outcome [11]
12.9%: max response [8, 22]

COCCn1c(=O)c(-c2cccs2)nc2cnc(N(C)C)nc21
inactive: Potency [1] > 11.4 µM | activity change, negative = inhibition [13] -5.67% | activity change, negative = inhibition [14] 10.2% | activity, negative = inhibition [3] -4.44% | Potency [15] > 9.22 µM | Potency [4] > 46 µM | outcome [5] | Potency [6] | Potency [16] | activity change, negative = inhibition [8] 3.99% | Potency [17] | Potency [18] | Potency [19] | Potency [9] | Potency [12]
active: Potency [2] 2 µM | Potency [7] 7.94 µM
28.7%: max response [8, 22]
26.2%: max response [8, 21]

O=c1c(-c2ccccc2)nc2cnc(N3CCOCC3)nc2n1C1CC1
inactive: Potency [1] > 11.4 µM | activity change, negative = inhibition [13] -9.27% | activity change, negative = inhibition [14] -1.33% | activity, negative = inhibition [3] -7.68% | Potency [15] > 9.22 µM | Potency [4] > 46 µM | outcome [5] | Potency [6] | activity change, negative = inhibition [8] -1.42% | Potency [17] | Potency [18] | Potency [19] | Potency [20] | Potency [9]
1.76%: max response [8, 21]
active: Potency [2] 3.16 µM
-1.06%: max response [8, 22]
